Experimental findings from the supplement of paper PMC10849652 are described below.

Of roughly 8,800 targets only a part is listed; those with a hit were picked by preference. About 0.5% of all pairs of compound and target were hits. Unmarked numbers belong to inactive results.

Chain of UniProt Q8TBX8 (Q8TBX8 whole entry, looked up): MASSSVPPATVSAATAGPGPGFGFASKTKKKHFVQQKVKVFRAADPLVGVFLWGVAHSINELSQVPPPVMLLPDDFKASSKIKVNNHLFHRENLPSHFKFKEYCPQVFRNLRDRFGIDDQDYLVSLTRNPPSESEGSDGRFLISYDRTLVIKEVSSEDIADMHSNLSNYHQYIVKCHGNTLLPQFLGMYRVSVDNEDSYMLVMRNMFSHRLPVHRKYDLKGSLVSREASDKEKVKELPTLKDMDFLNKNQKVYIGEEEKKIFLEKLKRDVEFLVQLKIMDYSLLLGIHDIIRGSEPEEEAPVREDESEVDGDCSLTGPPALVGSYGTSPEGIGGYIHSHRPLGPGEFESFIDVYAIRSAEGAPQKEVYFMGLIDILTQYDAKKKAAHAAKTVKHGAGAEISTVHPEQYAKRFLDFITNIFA
Chain of UniProt Q96CD2 (Q96CD2 whole entry, looked up): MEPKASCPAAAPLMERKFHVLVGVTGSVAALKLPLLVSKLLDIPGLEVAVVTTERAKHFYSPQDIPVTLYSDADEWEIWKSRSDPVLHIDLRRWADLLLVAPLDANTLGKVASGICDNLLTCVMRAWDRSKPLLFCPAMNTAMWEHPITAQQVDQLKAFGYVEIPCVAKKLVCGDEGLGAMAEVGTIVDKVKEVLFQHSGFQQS
Chain of UniProt Q8WUM4 (Q8WUM4 whole entry, looked up): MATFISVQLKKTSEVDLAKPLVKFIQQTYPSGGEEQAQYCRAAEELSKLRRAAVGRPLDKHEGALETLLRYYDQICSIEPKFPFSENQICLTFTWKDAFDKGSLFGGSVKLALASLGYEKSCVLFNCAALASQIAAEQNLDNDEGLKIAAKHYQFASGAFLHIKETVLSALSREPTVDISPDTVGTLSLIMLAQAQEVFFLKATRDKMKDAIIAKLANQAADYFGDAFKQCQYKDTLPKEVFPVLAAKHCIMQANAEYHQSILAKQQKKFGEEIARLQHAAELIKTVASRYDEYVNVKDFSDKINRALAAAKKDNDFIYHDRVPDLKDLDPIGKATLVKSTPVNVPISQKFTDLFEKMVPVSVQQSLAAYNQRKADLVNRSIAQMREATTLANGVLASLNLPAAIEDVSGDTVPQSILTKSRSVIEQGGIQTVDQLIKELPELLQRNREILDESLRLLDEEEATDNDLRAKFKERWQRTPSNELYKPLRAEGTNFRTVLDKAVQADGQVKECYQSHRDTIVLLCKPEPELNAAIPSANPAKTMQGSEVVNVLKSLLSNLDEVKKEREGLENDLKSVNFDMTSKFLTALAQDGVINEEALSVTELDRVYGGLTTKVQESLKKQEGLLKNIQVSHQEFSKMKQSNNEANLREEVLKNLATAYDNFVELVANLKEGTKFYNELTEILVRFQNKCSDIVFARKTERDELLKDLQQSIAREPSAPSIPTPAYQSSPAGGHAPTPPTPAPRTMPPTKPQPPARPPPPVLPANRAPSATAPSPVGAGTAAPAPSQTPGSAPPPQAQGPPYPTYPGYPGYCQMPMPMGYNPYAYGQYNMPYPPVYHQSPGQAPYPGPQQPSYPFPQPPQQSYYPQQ
Chain of UniProt Q9BTU6 (Q9BTU6 whole entry, looked up): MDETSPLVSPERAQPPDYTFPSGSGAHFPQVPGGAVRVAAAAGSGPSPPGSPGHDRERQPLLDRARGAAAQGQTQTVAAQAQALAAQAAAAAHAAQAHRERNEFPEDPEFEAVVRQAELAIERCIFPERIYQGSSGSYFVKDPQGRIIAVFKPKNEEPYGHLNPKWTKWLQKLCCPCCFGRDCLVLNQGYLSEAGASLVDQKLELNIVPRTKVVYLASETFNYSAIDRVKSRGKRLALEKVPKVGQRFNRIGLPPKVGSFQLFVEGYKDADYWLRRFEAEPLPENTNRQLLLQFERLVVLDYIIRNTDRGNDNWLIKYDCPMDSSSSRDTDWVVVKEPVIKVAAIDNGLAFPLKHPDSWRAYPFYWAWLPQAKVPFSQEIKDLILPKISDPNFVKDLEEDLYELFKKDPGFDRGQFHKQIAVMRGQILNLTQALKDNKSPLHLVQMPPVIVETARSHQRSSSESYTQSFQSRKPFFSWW
Chain of UniProt P31323 (P31323 whole entry, looked up): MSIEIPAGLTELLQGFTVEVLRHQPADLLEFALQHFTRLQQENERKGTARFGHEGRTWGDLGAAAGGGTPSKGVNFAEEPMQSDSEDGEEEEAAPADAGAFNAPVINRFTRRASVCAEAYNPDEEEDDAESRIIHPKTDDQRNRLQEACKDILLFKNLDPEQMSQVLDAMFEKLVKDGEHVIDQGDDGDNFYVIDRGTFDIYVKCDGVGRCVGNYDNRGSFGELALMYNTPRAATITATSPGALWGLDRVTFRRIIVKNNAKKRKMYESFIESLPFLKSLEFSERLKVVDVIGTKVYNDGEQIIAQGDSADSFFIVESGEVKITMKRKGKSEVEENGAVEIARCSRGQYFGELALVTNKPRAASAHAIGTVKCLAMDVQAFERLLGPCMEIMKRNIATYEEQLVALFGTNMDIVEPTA
Chain of UniProt Q8NA72 (Q8NA72 whole entry, looked up): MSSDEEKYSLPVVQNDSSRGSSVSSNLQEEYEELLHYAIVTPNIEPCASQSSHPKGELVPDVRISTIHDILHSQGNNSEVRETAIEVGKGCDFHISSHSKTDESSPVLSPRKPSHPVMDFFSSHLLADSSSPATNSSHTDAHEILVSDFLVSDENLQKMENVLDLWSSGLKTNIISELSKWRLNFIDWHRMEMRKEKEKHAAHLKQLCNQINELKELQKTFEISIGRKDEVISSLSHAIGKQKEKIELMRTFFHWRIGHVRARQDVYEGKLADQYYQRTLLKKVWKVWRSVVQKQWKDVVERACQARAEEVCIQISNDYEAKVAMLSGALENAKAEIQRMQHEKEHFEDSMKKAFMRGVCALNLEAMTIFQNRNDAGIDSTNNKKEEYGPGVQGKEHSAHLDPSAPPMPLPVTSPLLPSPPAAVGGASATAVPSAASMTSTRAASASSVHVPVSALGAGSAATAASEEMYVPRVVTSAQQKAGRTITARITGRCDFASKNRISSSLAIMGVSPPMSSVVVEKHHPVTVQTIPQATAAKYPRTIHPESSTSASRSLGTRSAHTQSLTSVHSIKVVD
Chain of UniProt Q9BUL8 (Q9BUL8 whole entry, looked up): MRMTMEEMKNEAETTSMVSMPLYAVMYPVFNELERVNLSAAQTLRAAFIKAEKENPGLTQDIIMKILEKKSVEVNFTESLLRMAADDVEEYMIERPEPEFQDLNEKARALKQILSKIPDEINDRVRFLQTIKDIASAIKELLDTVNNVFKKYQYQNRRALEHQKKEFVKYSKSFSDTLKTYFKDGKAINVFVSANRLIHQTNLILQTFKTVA
Chain of UniProt Q9H3S7 (Q9H3S7 whole entry, looked up): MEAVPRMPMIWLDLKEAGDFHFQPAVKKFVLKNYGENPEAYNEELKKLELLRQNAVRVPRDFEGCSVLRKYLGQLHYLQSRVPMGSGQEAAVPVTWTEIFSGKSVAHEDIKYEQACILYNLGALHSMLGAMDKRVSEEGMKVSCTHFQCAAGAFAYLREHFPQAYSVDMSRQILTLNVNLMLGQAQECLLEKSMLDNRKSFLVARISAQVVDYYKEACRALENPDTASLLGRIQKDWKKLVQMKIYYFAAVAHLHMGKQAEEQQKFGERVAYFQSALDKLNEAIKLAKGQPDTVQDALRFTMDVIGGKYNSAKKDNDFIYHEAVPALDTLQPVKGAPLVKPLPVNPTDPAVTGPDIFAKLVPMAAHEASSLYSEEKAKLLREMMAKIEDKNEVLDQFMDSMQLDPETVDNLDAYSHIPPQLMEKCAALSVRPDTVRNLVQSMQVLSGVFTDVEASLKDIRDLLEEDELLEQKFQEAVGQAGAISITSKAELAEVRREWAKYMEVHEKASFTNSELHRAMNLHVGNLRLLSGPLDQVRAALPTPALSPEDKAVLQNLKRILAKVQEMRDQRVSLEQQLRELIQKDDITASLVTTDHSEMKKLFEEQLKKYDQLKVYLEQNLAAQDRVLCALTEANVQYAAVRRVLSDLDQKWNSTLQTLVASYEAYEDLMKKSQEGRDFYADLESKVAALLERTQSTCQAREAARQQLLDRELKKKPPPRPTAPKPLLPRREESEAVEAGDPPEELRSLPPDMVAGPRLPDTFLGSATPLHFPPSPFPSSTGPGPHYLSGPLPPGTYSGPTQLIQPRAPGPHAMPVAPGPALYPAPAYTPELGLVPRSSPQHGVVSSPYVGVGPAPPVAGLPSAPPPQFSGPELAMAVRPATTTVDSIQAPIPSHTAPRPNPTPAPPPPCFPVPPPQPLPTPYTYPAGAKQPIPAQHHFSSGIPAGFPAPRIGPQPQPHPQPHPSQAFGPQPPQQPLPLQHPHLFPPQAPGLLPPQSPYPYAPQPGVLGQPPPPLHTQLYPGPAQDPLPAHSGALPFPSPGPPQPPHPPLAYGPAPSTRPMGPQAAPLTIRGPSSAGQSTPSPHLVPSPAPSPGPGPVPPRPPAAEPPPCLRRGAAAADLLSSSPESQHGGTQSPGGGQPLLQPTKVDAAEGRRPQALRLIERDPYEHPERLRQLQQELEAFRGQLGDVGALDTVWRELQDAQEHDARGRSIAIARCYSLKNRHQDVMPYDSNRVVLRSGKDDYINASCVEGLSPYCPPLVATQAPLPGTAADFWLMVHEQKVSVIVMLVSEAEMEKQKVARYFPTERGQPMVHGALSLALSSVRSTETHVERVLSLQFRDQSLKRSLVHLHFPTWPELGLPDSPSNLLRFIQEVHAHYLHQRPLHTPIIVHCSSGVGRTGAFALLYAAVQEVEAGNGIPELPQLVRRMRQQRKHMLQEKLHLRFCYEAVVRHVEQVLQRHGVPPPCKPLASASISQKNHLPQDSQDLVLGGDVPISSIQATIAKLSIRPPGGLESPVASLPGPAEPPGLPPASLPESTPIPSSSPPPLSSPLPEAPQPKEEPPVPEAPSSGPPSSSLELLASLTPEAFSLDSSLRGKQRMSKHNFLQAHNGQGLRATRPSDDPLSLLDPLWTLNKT
Chain of UniProt P06454 (P06454 whole entry, looked up): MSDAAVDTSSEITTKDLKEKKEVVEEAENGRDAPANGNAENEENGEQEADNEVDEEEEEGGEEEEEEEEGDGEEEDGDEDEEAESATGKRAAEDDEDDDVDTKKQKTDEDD

Compound in the assay: NCC(=O)Nc1ccc(-n2nc(C(F)(F)F)cc2-c2ccc3c(ccc4ccccc43)c2)cc1
Put plainly: log2 fold change, soluble protein after heating vs DMSO (PISA); higher = thermal stabilisation; K562 lysate, 10 uM; active = over 0.2 and 3.5 SD of the protein, either way, in both replicates (recomputed). A digest of the protocol:
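Soluble protein was defined as the supernatant remaining after 21,000xg for 90 min, following pooling of heated aliquots and adjustment to 0.5% NP-40 at 4°C. Before that, crude K562 extract at 1 mg/mL protein in PBS pH 7.4 with 1 mM MgCl2 was treated with 10 μM compound for 30 min and heated for 3 min across 48°C-58°C. Quantification used TMTpro 16plex LC-MS/MS with channel sums equalised, and values are log-two fold changes in thermal stability relative to solvent controls from duplicates.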
For the target PIK3CD (UniProt O00329), the log2 fold change was -0.059.
Take PIAS2 (UniProt O75928): the log2 fold change is 0.469 (active).
Take PDAP1 (UniProt Q13442): the log2 fold change is 0.014.
Consider PTPN23 (UniProt Q9H3S7), for which the log2 fold change is -0.011.
In the case of PIP4K2C (UniProt Q8TBX8), the log2 fold change was 0.021.
The same measure for PDCD6IP (UniProt Q8WUM4): 0.065.
The same measure for PRIM1 (UniProt P49642): -0.015; for PPCDC (UniProt Q96CD2): 0.001.
In the case of PDXDC1 (UniProt Q6P996), the log2 fold change was -0.041.
As for PPIC (UniProt P45877), the log2 fold change was 0.12.
Consider PDCD10 (UniProt Q9BUL8), for which the log2 fold change was -0.009.
To POLR2M (UniProt P0CAP2) belongs 0.034; to PYCR2 (UniProt Q96C36), 0.002.
For PUM1 isoform 3 (UniProt Q14671), the log2 fold change was 0.027.
For the target PHKA2 (UniProt P46019), the log2 fold change is 0.017.
On to PI4KB (UniProt Q9UBF8), for which the log2 fold change was -0.085.
As to PEX2 (UniProt P28328), the log2 fold change was -0.055.
Consider PTPN6 isoform 4 (UniProt P29350), for which the log2 fold change was -0.001.
To PTMA (UniProt P06454) belongs -0.002; to PI4K2A (UniProt Q9BTU6), -0.006; to PTP4A1 (UniProt Q93096), 0.019.
To PPFIA2 (UniProt O75334) belongs 0.05; to PUF60 isoform 2 (UniProt Q9UHX1), -0.061; to PRKCSH (UniProt K7ELL7), 0.132.
To PGRMC1 (UniProt O00264) belongs -0.018; to PGLS (UniProt O95336), -0.08.
For the target PIP4P2 (UniProt Q8N4L2), the log2 fold change was 0.004.
Consider PPIL3 (UniProt Q9H2H8), for which the log2 fold change is 0.084.
For the target PLA2G4B isoform 6 (UniProt P0C869), the log2 fold change is -0.008.
In the case of PMS1 (UniProt P54277), the log2 fold change was 0.01.
For POC5 (UniProt Q8NA72), the log2 fold change was -0.128.
As for PELO (UniProt Q9BRX2), the log2 fold change was 0.021.
Consider PIK3R2 (UniProt O00459), for which the log2 fold change is -0.007.
Take PRKAR2B (UniProt P31323): the log2 fold change was 0.014.
As to PPP2R5C isoform 2 (UniProt Q13362), the log2 fold change was -0.004.
In the case of PIP4K2B (UniProt P78356), the log2 fold change is 0.005.
Consider PRKCA (UniProt P17252), for which the log2 fold change was -0.045.
For the target POLR2M (UniProt Q6EEV4), the log2 fold change is 0.146.
